Source: PubChem (National Center for Advancing Translational Sciences (NCATS))
D2 antagonist: HTS Assay for Allosteric Antagonists of the Human D2 Dopamine Receptor: Primary Screen for Antagonists; HEK293 TREx D2 cells, calcium flux, dopamine EC80; inhibition, % at 10 µM; AID 485344, 2010; D(2) dopamine receptor (Homo sapiens), P14416; 340,000 compounds, 2% hits; in the data active means inhibition above about 30%; inactive means below that, where a call was filed; further: 0% is about no effect
Target sequence (P14416 whole entry, looked up): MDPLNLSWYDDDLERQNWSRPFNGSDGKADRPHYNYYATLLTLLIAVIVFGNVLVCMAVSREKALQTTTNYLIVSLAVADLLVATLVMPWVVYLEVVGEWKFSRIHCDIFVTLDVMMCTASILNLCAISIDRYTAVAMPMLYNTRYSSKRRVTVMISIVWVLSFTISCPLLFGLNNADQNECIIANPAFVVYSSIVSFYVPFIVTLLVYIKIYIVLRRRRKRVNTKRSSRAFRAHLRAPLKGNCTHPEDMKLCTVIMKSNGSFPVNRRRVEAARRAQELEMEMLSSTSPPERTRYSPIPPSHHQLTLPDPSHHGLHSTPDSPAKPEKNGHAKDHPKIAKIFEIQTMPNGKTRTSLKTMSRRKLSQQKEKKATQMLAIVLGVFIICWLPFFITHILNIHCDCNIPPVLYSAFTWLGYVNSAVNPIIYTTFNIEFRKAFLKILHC
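Tetracycline-induced HEK293 TREx cells expressing D2 receptor forced-coupled to calcium signalling, loaded with no-wash calcium dye. Compounds added and calcium flux read 180 s, then dopamine added at EC80 and read a further 180 s.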
D2 ag-1: HTS Assay for Allosteric Agonists of the Human D2 Dopamine Receptor: Primary Screen for Agonists. HEK293 T-REx D2 cells, calcium flux agonist mode. activation, % at 2 µM. 340,000 compounds, 0.53% hits;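 active means activation over 3 SD above normal in the single-dose calcium agonist read, cut at about 30% in these data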; further: 0% is about no effect
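Agonism is scored from calcium flux in a force-coupled, inducible HEK293 cell line expressing D2, read kinetically for 180 s after compound addition against dopamine controls.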
D2 PAM-1: Beta-Arrestin HTS for Positive Allosteric Modulators of the Human D2 Dopamine Receptor: Potentiators. 360,000 compounds, 0.23% hits. D(2) dopamine receptor (Homo sapiens), P14416. DiscoveRx D2 beta-arrestin cells, luminescence, 90 min; 100% = 57 uM dopamine signal. potentiation, % (no concentration beside the values); in the data active means potentiation above about 50%; inconclusive means mostly about 30% to 49%
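PathHunter beta-arrestin assay in DiscoveRx D2 cells. Compounds were added with an EC20 of dopamine (50 nM final) for 90 min at 37 deg C. Luminescence was read 1 h after detection reagent, with 57 uM dopamine as the EC100 control.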
D2 PAM-2: HTS Assay for Positive Allosteric Modulators of the Human D2 Dopamine Receptor: Primary Screen for Potentiators; HEK293 T-REx D2, calcium flux, EC20 dopamine potentiation; potentiation, % at 10 µM; 340,000 compounds, 0.34% hits;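 active means potentiation over 3 SD above the plate norm, cut at about 30% in these data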; further: 0% is about no effect
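Potentiation of an EC20 dopamine calcium response measured kinetically over 180 s, after a preceding 180 s compound-only read flagging agonists. Cells: inducible Hek293 Trex D2 line, 4000/well, cultured overnight at 30 C before dye loading.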
D2 ag-2: Beta-Arrestin HTS for Positive Allosteric Modulators of the Human D2 Dopamine Receptor: Agonists; 360,000 compounds, 0.084% hits; DiscoveRx PathHunter D2 beta-arrestin, luminescence, 90 min; 100% = 57 uM dopamine signal; D(2) dopamine receptor (Homo sapiens), P14416; activation, % (test concentration not listed); in the data active means activation above about 40%; inconclusive means between about 15% and that limit
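DiscoveRx PathHunter D2 beta-arrestin cells (2,100/well) attached overnight, then compound-stimulated 90 min at 37 C in HBSS/10 mM HEPES/0.1% Tween-20 buffer; beta-galactosidase complementation read by luminescence after 1 h at ambient temperature. Dopamine 57 uM final (EC100) as control.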
* marks the source's active call; other numbers are inactive results; ? = inconclusive; nt = no result shown; ! = not confirmed by another sample. In the library only some 2.4% were active in any assay of this set; here they are far more common.

SMILES	D2 antagonist	D2 ag-1	D2 PAM-1	D2 PAM-2	D2 ag-2
Cc1cc(C)n(CCCNC(=O)C(C)(C)Oc2ccc(Cl)cc2)n1	31*	0	-13	6	0
Cc1cc(NC(=O)CSc2nc3cc(Cl)ccc3c(=O)n2CC(C)C)no1	-8	1	nt	-4	nt
N#CC(C(=O)NC1CCCCC1)c1nc2ccccc2nc1N1CCOCC1 (stereo unspecified)	-1	-1	nt	-2	nt
CCOc1ccc(N2C(=O)S/C(=C\c3ccc(O)c(OC)c3)C2=O)cc1	-16	3	-14	15	-6
COc1ccc(CC(=O)Nc2ccc3nc(SC)sc3c2)cc1OC	21	33*	1	-22	4
Nc1c2c(nc3c1CCC3)CCCC2	31*	1	nt	-7	nt
CC(=O)c1cc2c(cc1N(C(=O)Cn1nnc3ccccc31)C(C(=O)NCCC(C)C)c1cccnc1)OCO2 (stereo unspecified)	9	0	-3	-2	-2
COc1ccc(-n2nc(C(=O)N3CCN(c4ccc(F)cc4)CC3)c3ccccc3c2=O)c(OC)c1	34*	9	-5	-15	-1
CCN(Cc1ccccc1)Cc1ccc(OCc2ccccc2)cc1	31*	-2	-68	-8	-4
COc1ccc(N2CCN(CC(O)COc3ccc(C(C)(C)C)cc3)CC2)cc1 (stereo unspecified)	nt	9	nt	-2	nt
CCCC(CCC)C(=O)NC1CCN(Cc2ccccc2)CC1	18	0	-12	-18	0
CCN(CC)S(=O)(=O)c1ccc(OCC(=O)NC(=O)c2ccccc2OC)c([N+](=O)[O-])c1	-4	0	55*	-2	6
CCOc1cc(CN2CCN(CCOCCO)CC2)ccc1OC	-5	0	-8	2	-2
COC(=O)CC(NS(=O)(=O)c1cccs1)c1cccc2ccccc12 (stereo unspecified)	46*	0	-3	2	-2
O=C1N=c2ccccc2=C1c1sc(=S)n(CC2CCCO2)c1O (stereo unspecified)	2	-2	108*	4	13
O=C(Nc1ccc(S(=O)(=O)Nc2nccs2)cc1)C1=NN(c2ccccc2)C(=O)CC1	4	0	6	12	0
CC1CCCN(CCC(=O)c2ccc(Br)cc2)C1 (stereo unspecified)	29	-1	-50	-11	0
COc1cccc(CSc2nc3ccncc3n2CC(=O)Nc2ccc(OC)c(OC)c2OC)c1	nt	1	nt	-15	nt
Cc1ccccc1CNC(=O)c1ccc(CS(=O)Cc2ccc(Cl)cc2)o1 (stereo unspecified)	nt	nt	nt	4	nt
Brc1ccccc1OCCCN1CCCCCC1	46*	0	-16	-18	-2
N=c1c(S(=O)(=O)c2ccccc2)cc2c(=O)n3ccccc3nc2n1Cc1cccnc1	44*	0	-67	-8	-5
CC1CCN(Cc2c(C(=O)N/N=C/c3cc(Br)ccc3O)nnn2-c2nonc2N)CC1	8	2	-3	6	-4
O=C(Cc1ccccc1)N1CCN(c2ncccn2)CC1	0	0	-1	1	4
O=C(Cn1c(=O)c2cccn2c2cccnc21)NCc1cccc(F)c1	nt	0	nt	-5	nt
CN(CC(=O)Nc1cccc(S(=O)(=O)N2CCCCC2)c1)Cc1ccc(F)cc1	32*	0	-15	-18	0
SMILES	D2 antagonist	D2 ag-1	D2 PAM-1	D2 PAM-2	D2 ag-2
CCOC(=O)c1ccc(NC(=O)c2c(NCc3cc(OC)ccc3OC)sc3c2CCC3)cc1	nt	0	nt	-6	nt
CCCOc1ccc(/C=C/C(=O)Nc2sc(C)c(C)c2C(=O)OCC)cc1OC	nt	0	nt	4	nt
Cc1cc(C)nc(N2CCN(c3nc(C)cc(C)n3)CC2)n1	0	-1	nt	-5	nt
CC(C)(C)C(=O)NC1CCN(C(=O)N2CCCC2)CC1	32*	1	5	nt	2
CCc1ccc(NC(=O)CN2C(=O)C(c3ccc(F)cc3)=NC2(C)C)cc1	nt	0	nt	12	nt
Cc1cc(Cl)ccc1OCCCC(=O)N1CCN(C)CC1	32*	-1	-27	-12	0
Cc1ccc(Cn2ncc3c(N4CCN(C)CC4)ncnc32)cc1	55*	0	-11	-33	5
Cc1ccc2c(c1)C1CN(C)CCC1N2S(=O)(=O)c1ccc(C#N)cc1 (stereo unspecified)	40*	0	-32	-5	-3
CNC(=O)c1c(NC(=O)c2ccc(S(=O)(=O)N(C)c3ccccc3)cc2)sc2c1CCN(C(C)C)C2	19	84*	15	-3	-2
CCc1cccc(N=c2c([N+](=O)[O-])nn(-c3ccc4c(c3)OCCO4)n2O)c1	7	-2	?	0	?
CCN(C(=O)c1c(-c2ccccc2Cl)noc1C)C1CCCCC1	-12	-1	-9	47*	-2
O=C(CC1COc2ccccc2O1)NCc1ccccc1 (stereo unspecified)	3	-1	-2	-6	-2
CCn1c2ccccc2c2cc(CNCc3ccc(OC)cc3OC)ccc21	35*	8	-3	-28	3
Cc1cc(S(=O)(=O)Nc2ccc3c(c2)n(C)c(=O)n3C)ccc1F	-5	0	-1	106*	-4
Cc1ccc2ncccc2c1	-7	0	-8	6	-1
CCOC(=O)N1CCN(c2c(NCCc3ccc(OC)c(OC)c3)c(=O)c2=O)CC1	36*	0	-3	2	-1
CN1C(=O)c2ccccc2Sc2ccc(NC(=O)COc3ccccc3)cc21	nt	1	nt	10	nt
FC(F)Sc1ccc(NC(=S)NCC2CCCCC2)cc1	32*	8	-21	-14	2
Cc1ccc2[nH]c3c(N4CCN(Cc5ccccc5)CC4)ncnc3c2c1	39*	1	-20	-18	5
COc1ccc(/C(N)=N/OC(=O)c2ccco2)cc1OC	-6	0	7	32*	10
CCOC(=O)c1ccccc1NC(=O)CN(c1cccc(C)c1C)S(=O)(=O)c1ccccc1	nt	-2	nt	14	nt
Brc1ccccc1CN1CCN(Cc2c[nH]c3ccccc23)CC1	nt	nt	-15	nt	-5
